# Measurements: PubChem BioAssay AID430 (Sanford-Burnham Center for Chemical Genomics, 2006)
# Screen size: about 63,000 compounds; about 1,100 (1.7%) were called active. No stated cut-off is given here; in the data, active means cytotoxicity above about 50%; inactive means the rest. Many of the other results were omitted from the sample, so actives are more common in it than they were. Potency and affinity values are given separately.
# Assay: cytotoxicity in HPDE-C7 cells, cell-based, fluorescence, HTS (AID 430);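 further: cells exposed to compound for 48 hours before viability readout; 0% = vehicle and 100% = reference cytotoxic drug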
# Settings: HPDE-C7 pancreatic duct cells viability, at 10 µM, hits give high values
row,SMILES,cytotoxicity
1,O=S(=O)(c1ccccc1)C1(S(=O)(=O)c2ccccc2)CCCC1,-3.4% (inactive)
2,COC(=O)C1=C(C)N(C)C(=O)NC1c1cc(Cl)cc(Cl)c1OC (stereo not drawn),1.6% (inactive)
3,CCCOc1ccc(NC2=CC(=O)CC(C)(C)C2)cc1,-2.4% (inactive)
4,Nc1nonc1C(=O)NC(c1ccccc1)c1ccccc1,3.4% (inactive)
5,CCOC(=O)c1c(C)oc2c1c(/C=N/c1ccccn1)c(O)c1ccccc12,1.4% (inactive)
6,Cc1nc(NC(=O)c2ccccc2)sc1-c1csc(N)n1,39.2% (inactive)
7,CCOc1cccc(C(=O)Nc2cc(-c3nn4c(C)nnc4s3)ccc2C)c1,-4.1% (inactive)
8,COc1ccccc1-c1cc(C(F)(F)F)nc(S(=O)(=O)CCCC(=O)NC(C)C)n1,28% (inactive)
9,CC(=O)Oc1cc2c(C(=O)NCCCN3CCOCC3)c(C)oc2c2ccccc12,5.1% (inactive)
10,Clc1ccccc1CNc1ncnc2nc[nH]c12,3.9% (inactive)
11,O=C1CC(N2CCOCC2)C(=O)N1c1ccc2c(c1)OCO2 (stereo not drawn),-4.6% (inactive)
12,COc1ccc(-c2n[nH]c(C)c2-c2cnn(-c3ccccc3)c2)c(O)c1,36.4% (inactive)
13,CCOC(=O)CC(=O)CSC1=C(C#N)C(c2ccccc2OC)CC(=O)N1 (stereo not drawn),43.6% (inactive)
14,C=C(C)COc1ccc(-c2[nH]ncc2-c2ccc(OC)c(OC)c2)c(O)c1,13.3% (inactive)
15,O=c1cc(-c2ccccc2)c2ccccc2[nH]1,-20.9% (inactive)
16,CCOc1ccccc1Nc1nnc(SCc2ccc(C(=O)OC)o2)s1,58% (active)
17,O=C(c1coc(=O)c(Br)c1)N1CCOCC1,-0.3% (inactive)
18,COc1ccc(-c2nnc(NC(=O)c3cc(Cl)ccc3Cl)o2)cc1,33.1% (inactive)
19,COC(=O)C1(C)Nc2ccccc2C(=O)N1c1ccccc1C (stereo not drawn),2.8% (inactive)
20,Cc1noc(C)c1CSc1nc2ccccc2nc1NS(=O)(=O)c1ccc(Cl)cc1,81.1% (active)
21,Cc1ccc2c(c1)nnn2C1CCN(CC(=O)Nc2ccccc2N2CCOCC2)CC1,11% (inactive)

row,SMILES,cytotoxicity
1,Fc1cccc(CSc2ncnc3c2oc2ccccc23)c1,12.4% (inactive)
2,N=c1c2c(n(Cc3ccc(F)cc3)c3c1CCC3)CCC2,29.3% (inactive)
3,CCOc1ccc(N=C(NC#N)SC)cc1,-2.8% (inactive)
4,COc1ccc(-n2nc(C(=O)N3CCC(C#N)CC3)c3c4ccccc4n(C)c3c2=O)cc1,-4.7% (inactive)
5,O=C(c1cccc(F)c1)N1CCN(c2cccc(Cl)c2)CC1,36.5% (inactive)
6,O=C(NCc1ccco1)c1cccc(NC(=O)c2ccccc2)c1,10.1% (inactive)
7,Cc1nn(Cc2ccc(Cl)c(Cl)c2)c(C)c1NC(=O)c1cc(-c2ccc3c(c2)OCO3)on1,54.7% (active)
8,CCNc1nc(CC)nc2c1oc1ccccc12,-12.6% (inactive)
9,COc1ccc(OC)c(C2CC(=O)NC(SC)=C2C#N)c1 (stereo not drawn),-2.9% (inactive)
10,O=C(O)CCCC(=O)Nc1nc(-c2ccccc2)cs1,6.9% (inactive)
11,O=C(OC1CCOC1=O)c1ccc(S(=O)(=O)N2CCCCCC2)cc1 (stereo not drawn),-10.6% (inactive)
12,COc1ccc(Nc2nc(N3CCCC3)c3ccccc3n2)cc1,27.2% (inactive)
13,CCOC(=O)c1c(C)oc2c1c(C(c1cccnc1)N1CCN(C)CC1)c(O)c1ccccc12 (stereo not drawn),112% (active)
14,Cc1cc(NC(=O)c2cc(-c3cccs3)nc3ccccc23)no1,13.3% (inactive)
15,CCOC(=O)c1[nH]c2ccc(F)cc2c1NC(=O)CN1CCN(C/C=C/c2ccccc2)CC1,64.9% (active)
16,CC(=O)OC[C@H]1O[C@@H](n2ncc(=O)[nH]c2=O)[C@H](OC(C)=O)[C@@H]1OC(C)=O,56.2% (active)
17,CCOC(=O)c1ccc(NC(=O)N2CCN(S(C)(=O)=O)CC2)cc1,-1.4% (inactive)
18,Cc1occc1C(=O)NCc1ccc2c(c1)OCO2,42.9% (inactive)
19,O=C(Nc1cccc2ccccc12)N1CCN(c2ccccc2)CC1,15.2% (inactive)
20,CCN1CCN(CCNC(=O)c2ccc(CS(=O)(=O)c3ccccc3C)o2)CC1,-0.5% (inactive)
21,Cc1ccc(C)c(Oc2nnnn2-c2ccccc2)c1,-0.9% (inactive)

row,SMILES,cytotoxicity
1,CCOc1ccc(N2CC(C(=O)Nc3ccccc3OC)CC2=O)cc1 (stereo not drawn),-2.5% (inactive)
2,COC(=O)c1cc(-c2ccc3c(c2)OCO3)nc2ccccc12,-9.6% (inactive)
3,COc1cccc(C2=CC(c3ccccc3)n3nnnc3N2)c1 (stereo not drawn),53.7% (active)
4,O=C(CN1C(=O)C2CC=C(Cl)CC2C1=O)N1CCOCC1 (stereo not drawn),-3.5% (inactive)
5,O=C(Cc1c(O)c2ccccc2[nH]c1=O)NCc1cccc(F)c1,2.7% (inactive)
6,O=C(Nc1ccc(Cl)cc1)N1CCN(c2ccc3nnc(-c4ccc(F)cc4)n3n2)CC1,69.6% (active)
7,CCc1[nH]nc2c1C(c1cccnc1)C(C#N)=C(N)O2 (stereo not drawn),4.9% (inactive)
8,CCCCc1ccc(NC(=O)CSC2=C(C#N)C(c3ccco3)C3=C(CCCC3=O)N2)cc1 (stereo not drawn),72.2% (active)
9,COc1ccc(C2CC(c3ccccc3)Nc3nc(NC(=O)c4ccco4)nn32)cc1 (stereo not drawn),-5.5% (inactive)
10,O=C(CC(SCCO)c1ccc2c(c1)OCO2)c1cccs1 (stereo not drawn),54.5% (active)
11,CC1(C)Cc2c(C#N)c(SCC(=O)c3ccccc3)nc(N3CCOCC3)c2CO1,-5.6% (inactive)
12,Oc1ccc2cccnc2c1,-7.4% (inactive)
13,O=C(CSc1ccc2nnc(-c3ccccc3)n2n1)N1CCN(c2ccccc2)CC1,-3.5% (inactive)
14,CCc1nnc(NC(=O)CSc2nnc(-c3ccccc3O)n2-c2ccc(C)cc2)s1,-7.9% (inactive)
15,O=C(Nc1ccc(N2CCN(C(=O)c3ccccc3)CC2)cc1)c1ccc(Br)o1,-3.2% (inactive)
16,Cc1ccccc1-n1c(SC/C(O)=C(\C#N)c2nc3ccccc3[nH]2)nnc1-c1ccncc1,-17.8% (inactive)
17,c1ccc2c(c1)[nH]c1c(N3CCC4(CC3)OCCO4)ncnc12,-10.6% (inactive)
18,O=C(Nc1nnc(-c2ccccc2Cl)o1)c1cccnc1,39.4% (inactive)
19,O=C(NCc1ccc2c(c1)OCO2)c1ccc(-c2ccc(Cl)cc2)o1,53.5% (active)
20,COc1ccccc1NC(=O)c1cc2n(n1)C(C(F)(F)F)CC(c1ccc3c(c1)OCO3)N2 (stereo not drawn),38.9% (inactive)
21,c1ccc2c(c1)oc1c(NCc3ccc4c(c3)OCO4)ncnc12,-2.2% (inactive)
